Luciferase inh: blocks purified firefly luciferase enzyme activity; P08659; purified P. pyralis luciferase, luminescence, biochemical; Potency, µM (series often up to 115 µM), hits mostly inhibitors; 76,000 tested, 2.5% active; AID 1347043; further: nearly all actives have a fitted effect of over 65% in size
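FLuc 10nM, D-luciferin 10uM, ATP 10uM, Mg acetate 10mM, Tris acetate pH 7.5, Tween/BSA; cpd qHTS; enzyme added last; CCD luminescence.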
hNpr1 antagonist: antagonists of human natriuretic peptide receptor Npr1. P16066. HEK293 hNpr1 GloSensor cGMP, ANP-stimulated luminescence. Potency, µM (doses to about 46.3 µM), for inactives: at the highest dose activity change, negative = inhibition, hits mostly inhibitors. 76,000 tested, 1.6% active. AID 1347048; calls by dose curve; further: nearly all actives have a fitted effect of over 60% in size
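HEK293 cells stably expressing human Npr1 and cGMP GloSensor pGS-40F, loaded 2 h with 2% GloSensor reagent, given compound 30 min at room temperature. Luminescence read before and 20 min after 0.1 nM hNppA.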
3T3 cytotox: NIH 3T3 cell cytotoxicity; Potency, µM (doses to about 96.7 µM), for the others: at the top dose activity change, negative = cytotoxicity, actives largely listed as inhibitors; NIH 3T3 viability, CellTiter-Glo ATP luminescence, 48-72 h; 94,000 tested, 4.3% active; AID 1345082; further: nearly all actives have a fitted effect of over 55% in size
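Luminescent ATP readout (CellTiter-Glo, 10 min RT) after 48 or 72 hr compound exposure of NIH 3T3 cells seeded at 400 cells/well in 1536-well format; quantitative HTS.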
HEK cytotox: kills HEK 293 cells | HEK 293 viability, ATP luminescence (CellTiter-Glo), 48-72 h | Potency, µM (top dose mostly 115 µM), without a hit: top-dose activity change, negative = cytotoxicity, hits mostly inhibitors | 94,000 tested, 6.6% active | AID 1345083; further: nearly all actives have a fitted effect of over 60% in size
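250 HEK 293 cells/well; compound by pintool; incubated 48 or 72 hr at 37 degree Celsius; CellTiter-Glo added, 10 min RT, luminescence imaged.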
GPT2 inh: inhibitors of human GPT2 alanine aminotransferase | Recombinant GPT2, coupled pyruvate oxidase/HRP Amplex Red fluorescence | 100,000 tested, 0.25% active | Potency, µM (top dose mostly 57.7 µM), for inactives: top-dose activity change, negative = inhibition, hits mostly inhibitors; further: nearly all actives have a fitted effect of over 60% in size
Target sequence (Q8TD30 whole entry, looked up): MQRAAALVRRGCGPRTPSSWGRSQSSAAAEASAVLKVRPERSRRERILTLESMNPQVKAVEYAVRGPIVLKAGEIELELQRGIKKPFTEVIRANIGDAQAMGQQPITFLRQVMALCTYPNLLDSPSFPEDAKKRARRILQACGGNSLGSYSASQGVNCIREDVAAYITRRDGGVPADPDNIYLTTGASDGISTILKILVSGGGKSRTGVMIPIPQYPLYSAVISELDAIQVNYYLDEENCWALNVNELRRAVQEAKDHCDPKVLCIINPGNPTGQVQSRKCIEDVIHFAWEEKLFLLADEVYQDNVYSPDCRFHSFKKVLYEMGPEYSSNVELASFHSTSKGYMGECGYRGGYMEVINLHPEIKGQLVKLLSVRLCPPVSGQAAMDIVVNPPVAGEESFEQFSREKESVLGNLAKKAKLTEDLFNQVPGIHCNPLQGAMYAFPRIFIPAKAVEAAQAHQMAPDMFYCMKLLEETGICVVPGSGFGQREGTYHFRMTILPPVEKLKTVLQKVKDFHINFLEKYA
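Fluorescence of coupled pyruvate oxidase/HRP/Amplex Red system (50uM Amplex, 30 min, dark) reports pyruvate formed by GPT2. Enzyme reaction: 10ng/uL GPT2, 2mM L-alanine, 250uM a-KG, 30 min room temperature, pH 7.5; 50uM AOA control.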
Active calls of the source: *; [ ] = dose if it differs, or a comment. A selection: hits, their analogues and other compounds. The true share with any hit is near 10%. Unless noted, the call rests on the fitted dose curve; in most records, active means well fitted curve in the direction sought with a large enough effect; inconclusive means small, poorly fitted or top-dose-only effect, or another doubt; inactive means no such curve, though single readings can be large; an effect the other way counts as inactive or inconclusive. On the % scale 0 is the no-effect control and ±100 the full control effect; potency means the concentration at half of the fitted maximal effect.

`Cc1nn(-c2ccccn2)c(C)c1[C@@H]1C=C[C@@H](NC(=O)c2cccs2)C1` gave Luciferase inh inconclusive, hNpr1 antagonist -1.6%[70.6 µM], 3T3 cytotox inconclusive, HEK cytotox inconclusive and GPT2 inh 1.0%[88.5 µM].
CCn1ccc2sc(C)c(C(=O)NCc3ccccc3C)c2c1=O was read as Luciferase inh inactive, hNpr1 antagonist -10.1%, 3T3 cytotox inactive, HEK cytotox -12.4% and GPT2 inh inconclusive.
O=C(NC[C@H]1OC[C@@H](NCc2ccc(F)cc2)[C@@H]1O)c1ccncc1 was read as Luciferase inh inactive, hNpr1 antagonist 2.0%[70.6 µM], 3T3 cytotox inactive, HEK cytotox inactive and GPT2 inh inactive.
`Cc1noc(C)c1-c1cc2cc(C(C)C)oc2c(NCCN(C)C)n1` gave Luciferase inh inactive, hNpr1 antagonist 6.7%[70.6 µM], 3T3 cytotox 44.7µM*, HEK cytotox 70.8µM* and GPT2 inh -6.5%[88.5 µM].
`Cc1nn2c(c1-c1ccccc1C(C)C)N(Cc1ccc(C(=O)O)cc1)CCC2` gave Luciferase inh inactive, hNpr1 antagonist -0.4%[70.6 µM], 3T3 cytotox 7.08µM*, HEK cytotox inconclusive and GPT2 inh inactive.
Screening O=C1Nc2ccccc2CC12CCN(Cc1ccc(F)cc1)C2 (centres undefined) returned Luciferase inh inactive, hNpr1 antagonist 0.0%[70.6 µM], 3T3 cytotox -23.9%[138 µM], HEK cytotox 70.8µM* and GPT2 inh inactive.
O=C(c1ccc2c(c1)OCO2)N1CCC(n2cc(-c3nc(-c4ccccc4)no3)nn2)C1 (centres undefined) was read as Luciferase inh inconclusive, hNpr1 antagonist 12.6µM*, 3T3 cytotox -42.9%, HEK cytotox inconclusive and GPT2 inh inactive.
For Cc1[nH]cnc1C(=O)N1CCOc2c(O)cc(-c3csc4ccccc34)cc2C1 the results were Luciferase inh inactive, hNpr1 antagonist -17.6%, 3T3 cytotox 79.4µM*, HEK cytotox 44.7µM* and GPT2 inh 4.9%.
For COC(=O)N[C@@H](C)CNc1nccc(-c2cn(C(C)C)nc2-c2cc(Cl)cc(NS(C)(=O)=O)c2F)n1 the results were GPT2 inh 4.0%.
Screening O=C(c1ccncc1)N1CCC2(CC1)N=C(c1ccc(Cl)cc1)NO2 returned Luciferase inh inactive, hNpr1 antagonist -18.9%, 3T3 cytotox -15.6%, HEK cytotox inconclusive and GPT2 inh inactive.
Screening O=C(C1CC1)N1CCC(Oc2ccccc2)C1 (centres undefined) returned Luciferase inh inactive, hNpr1 antagonist -7.6%, 3T3 cytotox -4.6%, HEK cytotox -3.2% and GPT2 inh -19.1%.
`O=C(NCCC1CCCCC1)C1CCCN(Cc2cccc(-c3ccsc3)c2)C1` (centres undefined) gave 3T3 cytotox inconclusive and HEK cytotox 44.7µM*.
Screening COc1ccc(CN2CCOCCNC(=O)CC2)cc1Cc1c(C)noc1C returned Luciferase inh inactive, hNpr1 antagonist -12.6%, 3T3 cytotox inconclusive, HEK cytotox -25.5% and GPT2 inh inactive.
For O=C(c1ccccn1)N1CCCC(CN2CCCC2)CC1 (centres undefined) the results were Luciferase inh inactive, hNpr1 antagonist -1.2%, 3T3 cytotox inactive, HEK cytotox inactive and GPT2 inh 1.4%.
Screening CCNC(=O)N[C@H]1CO[C@H]2[C@@H]1OC[C@@H]2Nc1nccc(-c2ccc(OC)cc2)n1 returned Luciferase inh inactive, hNpr1 antagonist 0.6%[70.6 µM], 3T3 cytotox inconclusive, HEK cytotox inconclusive and GPT2 inh inactive.
Screening COc1ccc(C)cc1NC(=O)N1CCCC1c1nncn1C1CCCC1 (centres undefined) returned Luciferase inh inactive, hNpr1 antagonist -2.4%, 3T3 cytotox 31.6µM*, HEK cytotox 5.8% and GPT2 inh -26.4%.
For O=C(N[C@@H]1CN(c2ccncn2)C[C@H]1CO)c1ccc(Cl)cc1 the results were Luciferase inh inactive, hNpr1 antagonist 3.9%, 3T3 cytotox -16.2%, HEK cytotox -7.9% and GPT2 inh inactive.
COc1ccc(-c2nc(-c3ccccc3)nc3c2CN(C(=O)c2ccc(C(F)(F)F)cc2)CC3)cc1 was read as Luciferase inh inactive, hNpr1 antagonist 2.5%, 3T3 cytotox -9.1%, HEK cytotox inconclusive and GPT2 inh -2.6%.
Screening O=C(c1nnc(COc2ccc(F)c(F)c2)n1-c1ccccc1)N1CCC[C@@H]1c1cccc(F)c1 returned Luciferase inh inactive, hNpr1 antagonist -10.5%, 3T3 cytotox 10µM*, HEK cytotox inconclusive and GPT2 inh 3.8%.
`Cc1ccc(-c2cccc(CN3CCCC(NC(=O)Cc4cccc(Cl)c4)C3)c2)cc1Cl` (centres undefined) gave 3T3 cytotox -13.9%, HEK cytotox inactive and GPT2 inh inactive.
Screening CC(=O)Oc1c(-c2ccc(NC(=O)C3CC3)cc2)c(-c2ccc3c(c2)OCO3)nn1-c1cccc(C)c1 returned Luciferase inh inactive, hNpr1 antagonist -5.4%, 3T3 cytotox inconclusive, HEK cytotox inconclusive and GPT2 inh 14.1µM*.
For Cc1cc(-c2cc3c(cn2)CN(Cc2cccc(F)c2)CCN3)ccn1 the results were Luciferase inh 15.8µM*, hNpr1 antagonist -24.1%[70.6 µM], 3T3 cytotox inconclusive, HEK cytotox 70.8µM* and GPT2 inh -0.5%[88.5 µM].
Screening COc1ccc(NC(=O)c2cc3n(n2)CC(c2ccc4c(c2)OCO4)OC3)cc1 (centres undefined) returned Luciferase inh inconclusive, hNpr1 antagonist 11.2µM*, 3T3 cytotox inconclusive, HEK cytotox 44.7µM* and GPT2 inh inactive.
Screening O=C(Nc1cnc(-c2ccc(Cl)cc2)nc1)c1cccc(F)c1 returned Luciferase inh 7.94µM*, hNpr1 antagonist -10.6%, 3T3 cytotox -3.8%, HEK cytotox inconclusive and GPT2 inh -6.6%.
`CN1CCC2(CC1)CN(C(=O)CCc1ccccc1)Cc1ccccc1O2` gave Luciferase inh inactive, hNpr1 antagonist -10.1%, 3T3 cytotox -28.2%, HEK cytotox inconclusive and GPT2 inh 3.0%.
COc1ccc(CC(=O)NC2CCN(c3nccc(Nc4ccc(OC)cc4)n3)CC2)cc1 was read as 3T3 cytotox 35.5µM*, HEK cytotox 39.8µM* and GPT2 inh inactive.
O=C(Cc1cccc(F)c1)NC1CCN(c2cc(-c3cccs3)[nH]n2)C1 (centres undefined) was read as Luciferase inh inactive, hNpr1 antagonist -14.7%, 3T3 cytotox inconclusive, HEK cytotox inconclusive and GPT2 inh inconclusive.
`COc1ccc(-n2nc(C)c([C@@H]3C=C[C@@H](NCc4ccc(C(C)C)cc4)C3)c2C)cc1` gave Luciferase inh 25.1µM*, hNpr1 antagonist inconclusive, 3T3 cytotox 31.6µM*, HEK cytotox 31.6µM* and GPT2 inh 0.9%[88.5 µM].
`O=C(NCC1CCCCC1)C1CCc2nnc(C3CC3)n21` (centres undefined) gave 3T3 cytotox -18.7%, HEK cytotox -31.8% and GPT2 inh -11.8%.
COCCn1ncc(N2CCCC(CC(=O)Nc3ccc(Cl)cc3)C2)cc1=O (centres undefined) was read as Luciferase inh inactive, hNpr1 antagonist -11.4%, 3T3 cytotox 31.6µM*, HEK cytotox inconclusive and GPT2 inh inactive.
For CCOC(=O)c1ccc(NC2CCCCC2)c(N)c1 the results were GPT2 inh 3.55µM*.

Assay outcomes: PubChem, National Center for Advancing Translational Sciences (NCATS)
